Reference: PubChem BioAssay AID2233 (The Scripps Research Institute Molecular Screening Center, 2010)
Some of the results follow. Unmarked numbers belong to inactive results. The source made the active and inactive calls.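 The calls were made as follows: active = mean inhibition across replicates above the hit cutoff set in the primary screen (cut at about 15% in these data); inactive = the rest.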

Each molecule was assayed against Acyl-protein thioesterase 1 (Homo sapiens) (UniProt O75608) (assay: LYPLA1 inhibitors, retest, confirmation, counter-screen for PME1 inhibitor project, biochemical, fluorescence polarization, FP-Rh probe ABPP (AID 2233;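 also: loss of FP-Rh probe labeling of LYPLA1 seen as lower polarization; 0% = LYPLA1 with DMSO and 100% = wells lacking LYPLA1 enzyme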)). Settings: recombinant LYPLA1, FP-Rh probe fluorescence polarization; at 5.9 µM; hits give high values.
Sequence of Acyl-protein thioesterase 1 (Homo sapiens) (O75608 whole entry, looked up): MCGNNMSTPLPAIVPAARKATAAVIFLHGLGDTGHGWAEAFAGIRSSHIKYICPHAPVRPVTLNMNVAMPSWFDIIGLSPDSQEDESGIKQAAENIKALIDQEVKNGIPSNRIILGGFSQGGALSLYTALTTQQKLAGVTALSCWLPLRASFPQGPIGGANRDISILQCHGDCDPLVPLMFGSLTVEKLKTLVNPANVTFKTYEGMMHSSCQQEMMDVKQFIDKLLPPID
O=C(COc1ccc(Cl)cc1)N1CCN(c2cccc(C(F)(F)F)c2)CC1 was tested, and the inhibition was 31.6% (active).
CN(CCOc1ccccc1)C(=O)c1cc(COc2c(F)cccc2F)on1 gave an inhibition of 12.1%.
With CCC(=C/c1sc2ccc3ccccc3c2[n+]1C)/C=C1\Sc2ccc3ccccc3c2N1C the inhibition was 78.8% (active).
With O=C(CN1CCN(c2cccc(Cl)c2)CC1)Nc1ccc(S(=O)(=O)N2CCOCC2)cc1 the inhibition was 23.3% (active).
O=C(CCn1c(SCC(=O)c2ccccc2)nc2ccccc2c1=O)NCc1ccc(F)cc1 was tested, and the inhibition was -4.57%.
For COCCOC(=O)c1sc(=S)n(CCOC)c1N, the inhibition was 13.4%.
For CCCCn1c(N)c(N(CCC(C)C)C(=O)CC2OC(=O)c3ccccc32)c(=O)[nH]c1=O (stereo not drawn), the inhibition was 0.51%.
In the case of O=c1[nH]n(-c2ccc([N+](=O)[O-])cc2)c(=O)c2ccccc12, the inhibition is reported as 17.7% (active).
In the case of Cc1cccc(N2CCN(C(=O)CN(C)S(=O)(=O)c3ccc4c(c3)CCC(=O)N4)CC2)c1C, the inhibition is reported as 26.9% (active).
Molecule Cc1ccc(S(=O)(=O)N2CCC(C(=O)N[C@@H](C)C(=O)NCc3ccco3)CC2)cc1 has an inhibition of 2.78%.
In the case of CCOc1ccc(C(=O)NC(=S)Nc2ccc(N3CCOCC3)c(Cl)c2)cc1[N+](=O)[O-], the inhibition is reported as 24.6% (active).
Molecule COc1cccc(NC(=O)N2CCCC2C(=O)NC2CCCCC2)c1 (stereo not drawn) has an inhibition of 2.88%.
O=C(c1ccc(-c2ccccc2)cc1)C1CCCN(C(=O)c2cncs2)C1 (stereo not drawn) was tested, and the inhibition was 30.7% (active).
C=CCNC(=O)c1sc(SC)cc1-c1ccc(Cl)cc1 was tested, and the inhibition was 23.5% (active).
With CCN1C(=O)/C(=C2/Sc3ccccc3N2CCCS(=O)(=O)O)SC1=S the inhibition was 9.65%.
In the case of COc1ccc(N2CC(C(=O)NCCN3C(=O)S/C(=C\c4cccnc4)C3=O)CC2=O)c(OC)c1 (stereo not drawn), the inhibition is reported as 1.04%.
In the case of CCOc1ccccc1N1CCN(C(=O)c2ccc3[nH]c(C)c(C)c3c2)CC1, the inhibition is reported as 29.3% (active).
COc1ccccc1C(=O)NC(CCSC)C(=O)N1CCN(C/C=C/c2ccccc2)CC1 (stereo not drawn) was tested, and the inhibition was 19.9% (active).
With CCN1CCN(CCNC(=O)c2ccc3c(c2)NC(=O)/C(=C\c2ccc(OC)c(OC)c2)S3)CC1 the inhibition was 19.4% (active).
O=c1[nH]n(-c2cccc(Cl)c2)c2ncccc12 showed an inhibition of 2.75%.
For Cc1ccc(N2CCN(C3=NC(=O)/C(=C\c4cccs4)S3)CC2)cc1, the inhibition was 37% (active).
For COc1ccc(-c2nc(CS(=O)CC(=O)NCc3ccccn3)c(C)o2)cc1 (stereo not drawn), the inhibition was 16.5% (active).
In the case of CSc1c(SCc2ccccc2)cnn(Cc2ccccc2)c1=O, the inhibition is reported as 2.84%.
